High-throughput results from PubChem BioAssay.
Pf growth 48h = Primary qHTS for delayed death inhibitors of the malarial parasite plastid, 48 hour incubation. P. falciparum luciferase growth in erythrocytes, 48 h. Potency, µM (top dose mostly 28.7 µM), for inactives: at the top dose activity change, negative = inhibition, actives largely listed as inhibitors. 310,000 compounds, 5.9% hits. AID 504832, 2011
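Growth was read as firefly luciferase luminescence after a 48 h, 37 C, 5% CO2 exposure of compounds to reporter-bearing P. falciparum cultures (0.1% parasitemia, 2% hematocrit final) in Albumax-supplemented RPMI 1640.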
Vaccinia mCherry = qHTS for Stage-Specific Inhibitors of Vaccinia Orthopoxvirus: mCherry Reporter Primary qHTS | Vaccinia virus mCherry reporter infection, fluorescence | 310,000 compounds, 0.63% hits | Potency, µM (doses to about 36.5 µM), without a hit: at the top dose activity change, negative = inhibition, actives largely listed as inhibitors; calls by dose curve; tested in A549 cells; also: nearly all actives have a fitted effect of over 35% in size
AMA1-RON2 inh = qHTS for Inhibitors of AMA1-RON; Towards Development of Antimalarial Drug Lead: Primary Screen; 360,000 compounds, 0.2% hits; Potency, µM (highest dose often 58.2 µM), for inactives: top-dose activity change, negative = inhibition, most hits filed as inhibitors; AID 720542, 2013; AlphaScreen AMA1-biotinylated RON2 peptide binding;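 also: 0% = vehicle wells and -100% = peptide control; nearly all actives have a fitted effect of over 45% in size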
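AMA1 (3D7) with his tag at 25 nM final met compounds first, then biotinylated RON2 peptide at 25 nM; detection used donor plus acceptor beads, 10 µg/mL apiece, read by AlphaScreen after 30 min at room temperature.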
Pf growth 96h = Primary qHTS for delayed death inhibitors of the malarial parasite plastid, 96 hour incubation; P. falciparum luciferase reporter growth, 96 h; Potency, µM (highest dose often 28.7 µM), inactives show at the top dose activity change, negative = inhibition, most hits filed as inhibitors; 320,000 compounds, 6.9% hits; AID 504834, 2011
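Readout is luminescence from an integrated firefly luciferase in P. falciparum. Red cells, 2% hematocrit and 0.05% parasitemia final, were cultured with compound through two parasite generations (96 hours) at 37 C, 5% CO2.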
Vaccinia Venus = qHTS for Stage-Specific Inhibitors of Vaccinia Orthopoxvirus: Venus Reporter Primary qHTS. AID 720580, 2013. Vaccinia virus Venus reporter expression, fluorescence. Potency, µM (doses to about 36.5 µM), for the others: at the highest dose activity change, negative = inhibition, actives largely listed as inhibitors. 330,000 compounds, 0.46% hits; calls by dose curve; tested in A549 cells; also: nearly all actives have a fitted effect of over 30% in size
* marks the source's active call; other numbers are inactive results; i = inactive; ? = inconclusive; / = no result given; [ ] = remark or other dose. Most compounds without a hit are left out; they make up all but 8.7% or so of the library. Unless noted, calls follow the shape of the dose curve; as a rule, active = well fitted curve in the direction sought with a large enough effect; inconclusive = small, poorly fitted or top-dose-only effect, or another doubt; inactive = no such curve, though single readings can be large; an effect the other way counts as inactive or inconclusive. Unless noted, % is scaled to controls: 0 for no effect and ±100 for the full control effect; potency is read from the fitted curve at half-maximal effect.

SMILES | Pf growth 48h | Vaccinia mCherry | AMA1-RON2 inh | Pf growth 96h | Vaccinia Venus
Cc1ccc(/C=C2\SC(=S)N(CCCC(=O)Nc3ccccc3C(=O)O)C2=O)cc1 | 18.3% | / | -4.0% | ? | /
CC(=O)Oc1ccc(/C=C/c2nc3ccccc3c(=O)o2)cc1 | 168.0% | -7.5% | 6.6% | 11.7µM* | -19.5%
O=C(Nc1cccc(C(F)(F)F)c1)C1CCCN1S(=O)(=O)c1cccc2cccnc12 (stereo not given) | ? | / | -2.4% | 10.4µM* | /
COC1=C(N)C(=O)c2nc(-c3nc(C(=O)O)c(C)c(-c4ccc(OC)c(OC)c4O)c3N)ccc2C1=O | 0.0522µM* | 0.708µM* | 67.0% | 0.0185µM* | 0.631µM*
O=C1/C(=C/c2ccc(N(CCCl)CCCl)cc2)Cc2ccccc21 | / | i | / | / | -14.0%
C[C@]12c3[nH]c4ccc(Cl)cc4c3CCN1C(=O)[C@@H](CC(=O)NCC13CC4CC(CC(C4)C1)C3)C[C@@H]2C(=O)N1CCCCC1 | / | 28.2µM* | -17.6% | / | ?
COc1ccc(C(=O)CN2C(=O)C(C)(C)Oc3ccc(C(=O)N4CCCCCC4)cc32)cc1 | / | -11.4% | 10.1% | 9.28µM* | -19.3%
O=C(NCC1CCC2(CCN(Cc3cccc4cccnc34)CC2)O1)c1ccco1 (stereo not given) | / | i | / | / | 0.0%
O=C(Nc1cccc(OC(=O)N2CCOCC2)c1)N1CCOCC1 | -2.4% | -17.3% | 11.2% | 18.4% | -18.8%
COc1ccc(S(=O)(=O)N(CC(=O)NCCSc2ccccc2)c2ccc(Cl)cc2)cc1 | / | -24.6% | / | / | -28.8%
Cn1c(N)c(C(=O)COC(=O)c2ccc(F)cc2Cl)c(=O)n(C)c1=O | / | / | -3.3% | / | /
CC(=O)[O][Hg][c]1ccccc1 | 1.51µM* | 20µM* | / | 3.01µM* | ?
CCN(CC)CCN(Cc1cc2ccc(C)c(C)c2[nH]c1=O)C(=S)NCc1ccco1 | 10.4µM* | -13.2% | 1.6% | ? | 4.4%
c1ccc(CSC2=NNC(c3ccccn3)S2)cc1 (stereo not given) | 2.08µM* | ? | -17.8% | ? | ?
COc1cc(OC)c(NC(=O)CCn2cccn2)cc1Cl | / | -11.1% | / | / | -8.4%
CC(C(=O)N1CCCC1)c1ccc([N+](=O)[O-])cc1 (stereo not given) | 6.4% | -2.6% | 3.4% | 14.7µM* | -3.7%
Nc1ccc(Sc2cc(Cl)nc(N)n2)cc1 | -15.5% | / | / | 2.2% | /
O=C(CCC1N=C2c3ccccc3N=C(SCC(=O)Nc3ccccc3F)N2C1=O)NCc1ccccc1 (stereo not given) | / | -3.0% | / | / | -9.0%
C/C=C(\C)C(=O)N1CC2(CC(c3cccc(NC(=O)COc4ccc(Cl)cc4)c3)=NO2)C[C@@H]1C(N)=O (stereo not given in full) | 11.7µM* | i | 18.0% | ? | -18.5%
COc1cc(/C=N/NC(=O)c2ccoc2C)cc(OC)c1O | 0.2% | -19.3% | 22.9% | 2.62µM* | -10.0%
Cn1c2ccccc2c(=O)c2c(=O)n(C3CCCCC3)c(-c3cccs3)nc21 | 6.57µM* | / | -4.4% | / | /
N#Cc1nc(-c2ccc(OCc3ccc(Cl)cc3)cc2)oc1NCCCn1ccnc1 | 2.33µM* | / | -10.7% | ? | -1.8%
CCCC(=O)N(Cc1cc2ccccc2[nH]c1=O)c1ccccc1OC | / | -0.2% | -10.6% | / | -4.8%
CCOc1cc(-c2noc(CCC(=O)NCCc3ccccc3)n2)ccc1OC | 0.0% | -12.8% | 14.2% | 2.62µM* | -20.3%
CCCCn1c(=N)c(C(=O)NC2CCCCC2)cc2c(=O)n3cccc(C)c3nc21 | / | -10.7% | / | / | -10.4%
SMILES | Pf growth 48h | Vaccinia mCherry | AMA1-RON2 inh | Pf growth 96h | Vaccinia Venus
CCS(=O)(=O)NCCNc1ccc([N+](=O)[O-])cc1 | -2.0% | -5.4% | -19.1% | 11.7µM* | -11.9%
CC(C)(C)c1ccc(OCCC(=O)Nc2cccc(S(=O)(=O)NC3=NCCCCC3)c2)cc1 | 11.7µM* | -20.7% | -9.9% | ? | -21.0%
Cc1cc(C)cc(NC(=O)Cc2c(C(=O)O)c(C)cn2C)c1 | / | -4.5% | / | / | -6.8%
CC(=O)Oc1ccc(-c2nc(-c3ccccc3)no2)cc1 | / | 27.2% | / | / | -7.3%
Cc1nc(N2CCN(c3ccccc3O)CC2)c2c(-c3ccccc3)csc2n1 | 13.1µM* | ? | ? | ? | -5.5%
O=c1c2ccccc2[nH]c(=S)n1-c1ccc2c(c1)OCO2 | 11.7µM* | -15.5% | 81.7% | 9.7% | -2.7%
COc1cc(C2C(C#N)=C(N)Oc3n[nH]c(C)c32)ccc1OC(=O)c1ccccc1 (stereo not given) | 3.0% | -1.1% | 4.5% | 16.5µM* | -6.1%
CCOCCCn1c(=N)c(C(=O)NCc2ccc3c(c2)OCO3)cc2c(=O)n3cccc(C)c3nc21 | 1.04µM* | / | -11.7% | 11.7% | /
CC(CC1CC(C)(C)OC1=O)C(=O)Nc1ccc([N+](=O)[O-])cc1 (stereo not given) | ? | -9.2% | -6.7% | 1.65µM* | 4.7%
COc1cnc(-c2ccccn2)nc1Sc1ccc(F)cc1 | 4.65µM* | ? | 88.8% | 1.65µM* | ?
CNc1cc(-n2nc(C)cc2-c2ccccc2)ncn1 | / | -6.0% | ? | -12.3% | -8.3%
COc1ccc(N2CCN(Cc3cc(=O)oc4cc(C)c(Cl)cc34)CC2)cc1 | -5.2% | -13.0% | 4.4% | 36.7% | -8.8%
COc1ccc(CC(=O)Nc2ccc(F)c(Cl)c2)cc1S(=O)(=O)N1CCOCC1 | 6.57µM* | / | 0.8% | ? | /
CNC(=O)c1c(NC(=O)c2cc(=O)c3ccccc3o2)sc2c1CCC2 | / | -6.1% | / | / | -1.4%
COc1ccc(S(=O)(=O)N2CCC(NC(=O)C(Cc3cccc(OC)c3OC)NC(C)=O)CC2)cc1 (stereo not given) | 9.2% | i | -11.7% | -19.4% | -5.2%
Cc1ccc(C(=O)Nc2ccc(N3CCN(C)CC3)cc2)cc1C | 52.8% | / | -3.4% | 11.7µM* | /
CCN(CC)CCNC(=O)CS(=O)Cc1nc(-c2ccc(Cl)cc2)oc1C (stereo not given) | -4.2% | / | 8.6% | -3.1% | /
COc1ccc(C2C3=C(CC(C)(C)CC3=O)Oc3ncn(CCO)c(=N)c32)cc1OC (stereo not given) | / | / | -13.4% | 229.6% | /
COc1cc(NC(=O)[C@H]2CCCN2S(=O)(=O)c2cccc3cccnc23)cc(OC)c1OC | ? | -24.2% | 6.0% | ? | -6.4%
CCOc1cc(/C=C2/C(=N)N3C(=NC2=O)SN=C3S(=O)(=O)CC)ccc1OC(=O)c1ccco1 | -3.7% | / | -10.5% | 10.4µM* | /
COc1cc(/C=C2\CCc3ccccc3C2=O)cc(OC)c1OC | -26.7% | ? | -20.4% | 35.1% | -25.3%
CC(C)C(=O)Nc1cccc(S(=O)(=O)NC2=NCCC2)c1 | / | i | -5.6% | / | -9.4%
